Inconclusive results are not listed. Active and inactive are the calls of the source. Unless noted, the call rests on the fitted dose curve.

Test [1] is described as follows: qHTS for Inhibitors of the Functional Ribonucleoprotein Complex (vRNP) of Lassa (LASV) Arenavirus: LASV Primary Screen - GLuc reporter signal (AID 1347082; calls by dose curve; tested in HEK293 reporter line; further: nearly all actives have a fitted effect of over 60% in size; on activity change, negative = inhibition: on the % scale 0 is the no-effect control and ±100 the full control effect). The following applies: LASV minigenome vRNP, Gaussia luciferase reporter; series mostly up to 57.5 µM. On the technique in general: Quantitative high-throughput screening tests each substance at several concentrations.

Test [2] can be described thus: qHTS for Inhibitors of the Functional Ribonucleoprotein Complex (vRNP) of Lassa (LASV) Arenavirus: Viability assay - alamar blue signal for LASV Primary Screen (AID 1347083; calls by dose curve; tested in HEK293 reporter line; further: nearly all actives have a fitted effect of over 80% in size). The note with it: cell viability, alamar blue fluorescence (LASV minigenome counter-screen); series mostly up to 57.5 µM.
A short description of test [3]: qHTS for Inhibitors of the Functional Ribonucleoprotein Complex (vRNP) of Lymphocytic Choriomeningitis Arenaviruses (LCMV): Viability assay - alamar blue signal for LCMV Primary Screen (AID 1347085; calls by dose curve; tested in HEK293 reporter line; further: nearly all actives have a fitted effect of over 80% in size). The note with it: alamar blue viability counter-screen, LCMV vRNP screen cells; series mostly up to 57.5 µM.
The target in test [4] is Nucleoprotein (Lymphocytic choriomeningitis virus (strain Armstrong)) (UniProt P09992). Briefly: qHTS for Inhibitors of the Functional Ribonucleoprotein Complex (vRNP) of Lymphocytic Choriomeningitis Arenaviruses (LCMV): LCMV Primary Screen - GLuc reporter signal (AID 1347086). Further: nearly all actives have a fitted effect of over 70% in size. On activity change, negative = inhibition: on the % scale 0 is the no-effect control and ±100 the full control effect. The note with it: LCMV minigenome vRNP cell assay, Gaussia luciferase reporter; series mostly up to 57.5 µM.
Sequence of Nucleoprotein (Lymphocytic choriomeningitis virus (strain Armstrong)) (P09992 whole entry, looked up): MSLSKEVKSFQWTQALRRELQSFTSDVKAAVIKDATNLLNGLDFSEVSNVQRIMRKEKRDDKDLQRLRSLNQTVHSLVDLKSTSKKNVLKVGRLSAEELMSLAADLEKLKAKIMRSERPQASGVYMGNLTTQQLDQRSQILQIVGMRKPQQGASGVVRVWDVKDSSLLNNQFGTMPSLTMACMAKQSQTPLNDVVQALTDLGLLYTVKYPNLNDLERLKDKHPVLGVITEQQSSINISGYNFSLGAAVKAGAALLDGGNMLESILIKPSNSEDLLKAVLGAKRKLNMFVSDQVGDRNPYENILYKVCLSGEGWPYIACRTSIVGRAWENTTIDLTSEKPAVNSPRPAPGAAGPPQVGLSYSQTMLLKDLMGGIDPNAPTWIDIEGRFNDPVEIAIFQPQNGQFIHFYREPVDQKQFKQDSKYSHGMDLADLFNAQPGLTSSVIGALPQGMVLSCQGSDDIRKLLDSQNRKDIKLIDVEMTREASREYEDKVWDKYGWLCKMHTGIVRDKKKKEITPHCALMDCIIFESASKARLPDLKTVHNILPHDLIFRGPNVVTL

The nature of test [5]: Cytotoxicity counterscreen for inhibitors of SARS-CoV-2 cell entry (AID 1645845). Further: nearly all actives have a fitted effect of over 50% in size. On activity change, negative = cytotoxicity: on the % scale 0 is the no-effect control and ±100 the full control effect. The following applies: cell viability (SARS-CoV-2 entry assay cells); series mostly up to 57.1 µM. In outline: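 ATP-content luminescence (ATPLite 1step, 15 min RT) read after 48 h compound exposure of Expi293F cells stably expressing human ACE2; normalized to cells-only wells and media-only wells.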
For orientation: The purpose of a counterscreen is to sort out artefacts and off-target activity.

Test [6] is described as follows: Primary qHTS to identify inhibitors of SARS-CoV-2 cell entry (AID 1645846). Further: nearly all actives have a fitted effect of over 45% in size. The note with it: SARS-CoV-2 pseudovirus cell entry assay, luminescence; activity change, negative = inhibition: at 57.1 µM (top of the series) unless noted; series mostly up to 57.1 µM. Summed up:
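Using luciferase-reporting pseudoviruses carrying Wuhan-Hu-1 spike, the screen tracks entry into stably ACE2-expressing cells over 48 hr. Activity is expressed relative to spike particles versus particles lacking any fusion protein.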
Potency means the concentration at half of the fitted maximal effect.

For `COc1ccc2c(Oc3ccc(NC(=O)c4c(C)n(CC(C)(C)O)n(-c5ccccc5)c4=O)cc3F)ccnc2c1`, the Potency result in test [1], in test [2], in test [3], in test [4] and in test [5] was “inactive” throughout. In test [6], the activity change, negative = inhibition was -8.07%.
Consider `CC1(COc2ccc3c(c2)ncn3-c2ccc3cccc(N4CCC(N)CC4)c3n2)COC1`, for which the Potency in test [1] is 0.0544 µM (active); in test [5], 28.2 µM (active); in test [6] it was 10 µM (active). Moreover, the Potency entry in test [2], in test [3] and in test [4] was “inactive” each time.
As for `O=C(NC[C@H](O)CO)c1ccncc1Nc1ccc(I)cc1F`, the Potency result in test [1], in test [2], in test [3], in test [4], in test [5] and in test [6] was “inactive” throughout.
Take `O=C(NCc1ccncc1)C12C[C@H]3C[C@@H](C1)CC(c1ccc(Cl)cc1)(C3)C2`: the Potency entry in test [1], in test [2], in test [3], in test [4] and in test [5] was “inactive” each time.
As to `CC1CCC(C(=O)N(c2cc(C#CC(C)(C)C)sc2C(=O)O)C2CCC(O)CC2)CC1` (centres undefined), the Potency entry in test [1], in test [2], in test [3], in test [4] and in test [5] was “inactive” in each case.
For `CN(C[C@@H]1COCCO1)S(=O)(=O)Nc1ccc2ccc3ncc(-c4cnn(C)c4)cc3c(=O)c2c1`, the Potency entry in test [1], in test [2], in test [3], in test [4] and in test [5] was “inactive” in each case.
As for `O=S(=O)(O)CCSSCCS(=O)(=O)O`, the Potency entry in test [1], in test [2], in test [3], in test [4], in test [5] and in test [6] was “inactive” each time.
`C[C@H](CCC(=O)O)[C@H]1CCC2C3C[C@H](O)[C@@H]4C[C@H](O)CC[C@]4(C)C3CC[C@@]21C` (some centres undefined): the Potency result in test [1], in test [2], in test [3], in test [4] and in test [5] was “inactive” throughout. Moreover, in test [6], the activity change, negative = inhibition was -10.6%.
In the case of `Cn1c(CNc2ccc(C(=N)N)cc2)nc2cc(C(=O)N(CCC(=O)O)c3ccccn3)ccc21`, the Potency entry in test [1], in test [2], in test [3] and in test [4] was “inactive” throughout. Besides, in test [5], the activity change, negative = cytotoxicity is -8.56% [at 0.702 µM] (inactive). The activity change, negative = inhibition in test [6] is -9.36% [at 0.702 µM].
For `Cn1c(=O)c(-c2c(Cl)cccc2Cl)cc2cnc(Nc3cccc(C(=O)O)c3)nc21`, the Potency entry in test [1], in test [2], in test [3], in test [4], in test [5] and in test [6] was “inactive” in each case.
As to `C[C@]12CCC3c4ccc(O)cc4CCC3C1CCC2=O` (some centres undefined), the Potency entry in test [1], in test [2], in test [3], in test [4], in test [5] and in test [6] was “inactive” each time.
With `CC(C)(F)C[C@H](N[C@@H](c1ccc(-c2ccc(S(C)(=O)=O)cc2)cc1)C(F)(F)F)C(=O)NC1(C#N)CC1`, the Potency entry in test [1], in test [2], in test [3], in test [4] and in test [5] was “inactive” in each case.
As for `O=C1CN2Cc3c(ccc(Cl)c3Cl)N=C2N1`, the Potency result in test [1], in test [2], in test [3], in test [4], in test [5] and in test [6] was “inactive” throughout.
With `Nc1cccc(-c2cc3c(Oc4cccc(O)c4)ncnc3[nH]2)c1`, the Potency entry in test [1], in test [4] and in test [5] was “inactive” in each case. In addition, the figures for the Potency in test [2] and in test [3] were 34.3 µM (active) and 30.6 µM (active), respectively. Besides, the activity change, negative = inhibition in test [6] is -8.51%.
Turning to `COc1ccc(Nc2nccc(NCCO)n2)cc1`, the Potency entry in test [1], in test [2], in test [3], in test [4], in test [5] and in test [6] was “inactive” each time.
For `CNC(=O)c1cc(COc2nnc(Nc3ccc(Cl)cc3)c3ccoc23)ccn1`, the Potency entry in test [1], in test [2], in test [3], in test [4] and in test [5] was “inactive” each time. In addition, in test [6], the activity change, negative = inhibition is -17%.
On to `Cn1cnc2c(F)c(Nc3ccc(Br)cc3F)c(C(=O)NOCCO)cc21`, for which the Potency entry in test [1], in test [2], in test [3], in test [4] and in test [5] was “inactive” throughout. In addition, the activity change, negative = inhibition in test [6] was -25.1%.
As for `Cc1cncc2cccc(S(=O)(=O)N3CCCN(C(=O)CN)C[C@@H]3C)c12`, the Potency entry in test [1], in test [2], in test [3], in test [4] and in test [5] was “inactive” in each case. For the same compound, the activity change, negative = inhibition in test [6] is -30.7%.
In the case of `C[Se]CCC(N)C(=O)O` (centres undefined), the Potency entry in test [1], in test [2], in test [3], in test [4] and in test [5] was “inactive” in each case. Also, the activity change, negative = inhibition in test [6] is -2.1% [at 114 µM].
In the case of `Cc1cn2cc(C(=O)N(C)CCO)cc(N[C@@H]3CCOc4cccc(C)c43)c2n1`, the Potency entry in test [1], in test [2], in test [3], in test [4], in test [5] and in test [6] was “inactive” each time.
On to `c1ccc2c(Oc3nc(Nc4ccc(N5CCOCC5)cc4)c4ncn(C5CCCCC5)c4n3)cccc2c1`, for which the Potency entry in test [1], in test [2], in test [3], in test [4] and in test [5] was “inactive” in each case. In addition, the activity change, negative = inhibition in test [6] was -17.3%.
For `CC[C@@H]([C@H](C)O)n1ncn(-c2ccc(N3CCN(c4ccc(OCC5CO[C@@](Cn6cncn6)(c6ccc(F)cc6F)C5)cc4)CC3)cc2)c1=O` (some centres undefined), the Potency entry in test [1], in test [2], in test [3], in test [4] and in test [5] was “inactive” in each case.
As to `Clc1ccc2c(N3CCN(CCCN4CCN(c5ccnc6cc(Cl)ccc56)CC4)CC3)ccnc2c1`, the Potency result in test [1], in test [2], in test [3], in test [4] and in test [5] was “inactive” throughout. The activity change, negative = inhibition in test [6] is -11.2%.
For `COc1ccc(-c2ccc3ncc4c(c3c2)n(-c2ccc(N3CCNCC3)c(C(F)(F)F)c2)c(=O)n4C)cn1`, the Potency in test [1] was 0.0022 µM (active); in test [5], 4.47 µM (active); in test [6], 3.16 µM (active). Further, the Potency result in test [2], in test [3] and in test [4] was “inactive” in each case.
As to `CC(C)C[C@@H](N)[C@H](O)C(=O)N[C@H](C(=O)N[C@H](C(=O)N[C@@H](CC(=O)O)C(=O)O)C(C)C)C(C)C`, the Potency result in test [1], in test [2], in test [3], in test [4] and in test [5] was “inactive” each time. Further, the activity change, negative = inhibition in test [6] was -14%.
On to `CCCCCCCCCCCC(CC1OC(=O)C1CCCCCC)OC(=O)C(CC(C)C)NC=O` (centres undefined), for which the Potency entry in test [1], in test [2], in test [3], in test [4] and in test [5] was “inactive” each time. Also, in test [6], the activity change, negative = inhibition was determined as 0.438%.
On to `Nc1nc2c(c(=O)[nH]1)N(C=O)[C@H](CNc1ccc(C(=O)N[C@@H](CCC(=O)O)C(=O)O)cc1)CN2`, for which the Potency entry in test [1], in test [2], in test [3], in test [4], in test [5] and in test [6] was “inactive” each time.
`COc1ccc(C(=O)CC2(O)C(=O)Nc3c(Cl)ccc(Cl)c32)cc1` (centres undefined): the Potency in test [1] is 24.3 µM (active); in test [2] it was 1.53 µM (active); in test [3] it was 0.432 µM (active); in test [4], 2.73 µM (active). In test [5], the Potency result was “inactive”.
The matching figures for `C[C@]12CC[C@@H]3c4ccc(O)cc4C[C@@H](CCCCCCCCCS(=O)CCCC(F)(F)C(F)(F)F)[C@H]3[C@H]1CC[C@H]2O` (some centres undefined): “inactive”, “inactive”, “inactive”, “inactive” and “inactive”.
Take `Cc1noc(-c2ccc(CSCCC(=O)O)cc2)c1NC(=O)OC(C)c1ccccc1Cl` (centres undefined): the Potency result in test [1], in test [2], in test [3], in test [4] and in test [5] was “inactive” in each case. In test [6], the activity change, negative = inhibition was -12.6%.
As for `COc1ccc(CC2=NN3C([C@@H](CCc4ccccc4)[C@@H](C)O)=NC(C)C3C(=O)N2)cc1OC` (some centres undefined), the Potency result in test [1], in test [2], in test [3], in test [4], in test [5] and in test [6] was “inactive” in each case.
With `c1cc(-c2sc(-c3ccncc3)c(-c3ccncc3)c2-c2ccncc2)ccn1`, the Potency result in test [1], in test [2], in test [3], in test [4], in test [5] and in test [6] was “inactive” throughout.
For the compound `CN1CC(=O)NC1=NC(=O)Nc1cccc(Cl)c1`, the Potency result in test [1], in test [2], in test [3], in test [4] and in test [5] was “inactive” throughout. In addition, the activity change, negative = inhibition in test [6] is -1.73%.
Consider `C[C@H](O)[C@@H]1C(=O)N2C(C(=O)O)=C(S[C@@H]3CN[C@H](CNS(N)(=O)=O)C3)[C@@H](C)[C@@H]12`, for which the Potency result in test [1], in test [2], in test [3], in test [4], in test [5] and in test [6] was “inactive” each time.
On to `CNc1nc(Nc2ccc(C(=O)N3CCOCC3)cc2OC)ncc1Cl`, for which the Potency entry in test [1], in test [3], in test [4], in test [5] and in test [6] was “inactive” each time. Moreover, in test [2], the Potency was 24.3 µM (active).
Consider `C=C[C@@H]1CN2CCC1C[C@H]2[C@H](O)c1ccnc2ccc(OC)cc12` (some centres undefined), for which the Potency result in test [1], in test [2], in test [3], in test [4] and in test [5] was “inactive” throughout. Also, in test [6], the activity change, negative = inhibition was -48.9%.

These data come from PubChem BioAssay (NCATS).
